Test results taken from the supplement of paper PMC10981050.
“And” between values parts separate entries of the source, which are not always exact repeats. Equal values may be shown once. Where a name gives a salt, the structure may show the parent alone.

Experiments:
Assay in all cases: cell viability relative to vehicle control; higher = less cytotoxic
Conditions in all cases: 10 µM
K562 = system: K562
Procedure, shortened: (§1)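 Screening covered the Selleck bioactive, kinase and epigenetic probe libraries, less identity-inconsistent compounds, on CRISPR-edited mutant clones and isogenic wild-type clones of four leukaemia lines. Cells, at 2000 per well in 50 µL medium, received a single 10 µM acoustically dispensed dose. After 48 h the supernatant was removed and CellTiter-Glo luminescence was read. Viability was analysed in Genedata Screener as percent of the on-plate vehicle control.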

MARIMO = system: MARIMO
Procedure, shortened: as §1

MOLM14 = system: MOLM14
Procedure, shortened: as §1

OCI-AML2 = system: OCI-AML2
Procedure, shortened: as §1

| SMILES | cell viability (K562; SRSF2 genotype: SRSF2 P95H/wt) | cell viability (K562; SRSF2 genotype: SRSF2 wt/wt) [%] | cell viability (MARIMO; SRSF2 genotype: SRSF2 P95H/wt) [%] | cell viability (MARIMO; SRSF2 genotype: SRSF2 wt/wt) [%] | cell viability (MOLM14; SRSF2 genotype: SRSF2 P95H/wt) [%] | cell viability (MOLM14; SRSF2 genotype: SRSF2 wt/wt) [%] | cell viability (OCI-AML2; SRSF2 genotype: P95H/wt) [%] | cell viability (OCI-AML2; SRSF2 genotype: wt/wt) [%] |
| --- | --- | --- | --- | --- | --- | --- | --- | --- |
| CC#Cc1cncc(-c2ccc3c(c2)C2(N=C(C)C(N)=N2)C2(CCC(OC)CC2)C3)c1 (configuration not stated) | 108% and 98.5% | 107 | 100 | 103 | 98 | 98.9 | 88.8 | 93.1 |
| C=C(C)[C@@H]1CCC2=CC(=O)C[C@@H](C)[C@]2(C)C1 [Nootkatone] | 104% and 105% | 107 | 100 | 95.4 | 105 | 103 | 107 | 103 |
| CCOC(=O)c1ccc(O)c(OC)c1 [Ethyl Vanillate] | 97.5% and 92.9% | 100 | 105 | 108 | 94.1 | 104 | 103 | 91.1 |
| CN(C)CCNC(=O)c1cccn2c(=O)c3cc4ccccc4cc3nc12 | 32.5% and 33.8% | 30.8 | 35 | 26.6 | 0.3 | 0.24 | 0.28 | 1.23 |
| CC[C@H]1OC(=O)[C@H](C)[C@@H](O[C@H]2C[C@@](C)(OC)[C@@H](O)[C@H](C)O2)[C@H](C)[C@@H](O[C@@H]2O[C@H](C)C[C@H](N(C)C)[C@H]2O)[C@](C)(OC)C[C@@H](C)C(=O)[C@H](C)[C@@H](O)[C@]1(C)O [Clarithromycin (Biaxin, Klacid)] | 105% and 111% | 107 | 99 | 102 | 99.6 | 104 | 108 | 91.7 |
| CC(C)c1cnn2c(NCc3ccccc3-n3cccn3)nc(OC3CCCNC3)nc12 (configuration not stated) | 5.8% and 12.8% | 9.75 | 0.54 | 0.75 | 0.56 | 0.56 | 0.46 | 1.89 |
| O=C(Nc1ccccc1-c1cn2c(CN3CCNCC3)csc2n1)c1cnc2ccccc2n1 | 0.23% and 0.19% | 0.26 | 0.19 | 0.26 | 0.15 | 0.18 | 0.14 | 0.2 |
| CC(ONC(=O)c1cc(C(F)(F)F)cc(C(F)(F)F)c1)C(=O)Nc1ccc(Cl)cc1 (configuration not stated) | 78.9% and 81% | 78.8 | 95.5 | 102 | 88.7 | 93.2 | 82 | 90.7 |
| C=C1CCC[C@]2(C)Cc3occ(C)c3C[C@@H]12 [Atractylon] | 104% and 98.2% | 97.5 | 98.4 | 99 | 103 | 99.3 | 95 | 98 |
| CCCCCCCCCCCCCCCCCC[N+](C)(C)C [Trimethyloctadecylammonium bromide] | 13.1% and 20% | 48.1 | 12.1 | 16.6 | 0.73 | 0.49 | 0.97 | 2.46 |
| CO/N=C1\C[C@]2(C[C@@H]3C[C@@H](C/C=C(\C)C[C@@H](C)/C=C/C=C4\CO[C@@H]5[C@H](O)C(C)=C[C@@H](C(=O)O3)[C@]45O)O2)O[C@H](/C(C)=C/C(C)C)[C@H]1C [Moxidectin] | 59.6% and 63.5% | 66.4 | 54.6 | 67.3 | 46.9 | 53.3 | 40.1 | 25.3 |
| c1ccc2c(CC3=NCCN3)cccc2c1 [Naphazoline hydrochloride (Naphcon)] | 102% and 99.6% | 94.5 | 106 | 107 | 97.1 | 103 | 97.8 | 106 |
| C[C@H]1O[C@@H](O[C@H]2CC[C@@]3(C)[C@@H](CC[C@]4(C)[C@@H]3C=C[C@]35OC[C@@]6(CCC(C)(C)C[C@H]63)[C@H](O)C[C@]54C)[C@]2(C)CO)[C@H](O)[C@@H](O[C@@H]2O[C@H](CO)[C@@H](O)[C@H](O)[C@H]2O)[C@H]1O [Saikosaponin D] | 6.69% and 0.65% | 0.4 | 14 | 3.54 | 0.86 | 0.86 | 10.2 | 12.9 |
| CNc1ccc([N+](=O)[O-])c(Nc2ccc3[nH]ncc3c2)n1 | 59.1% and 76.9% | 58.6 | 50.4 | 60 | 18.1 | 9.24 | 18.9 | 26.6 |
| CC=C1C(=O)C[C@H]2[C@@H]3CCC4=CC(=O)CC[C@]4(C)[C@H]3CC[C@]12C [Guggulsterone E&Z] | 76% and 84.7% | 79.3 | 61.7 | 72.3 | 80.4 | 89.3 | 71.8 | 76.7 |
| CC(C)=CCC[C@](C)(O[C@@H]1O[C@H](CO)[C@@H](O)[C@H](O)[C@H]1O)[C@H]1CC[C@]2(C)[C@@H]1[C@H](O)C[C@@H]1[C@@]3(C)CC[C@H](O)C(C)(C)[C@@H]3CC[C@]12C [Ginsenoside CK] | 82.7% and 78.2% | 77 | 92.6 | 104 | 77.2 | 95 | 65.3 | 76.4 |
| Cn1c(Nc2ccc(C(F)(F)F)cc2)nc2cc(Oc3ccnc(-c4ncc(C(F)(F)F)[nH]4)c3)ccc21 | 59.6% and 69.8% | 47.5 | 52.3 | 58.6 | 64.2 | 50.1 | 38.6 | 47.4 |
| C/C=C(\C)C(=O)OC1c2c(ccc3ccc(=O)oc23)OC(C)(C)C1OC(=O)/C(C)=C/C (configuration not stated) [Paeruptorin B] | 92.7% and 97.1% | 89.7 | 86.9 | 96.3 | 89.7 | 92.3 | 93.8 | 103 |
| C=C1CC[C@H]2O[C@]2(C)CC[C@@H]2[C@@H]1CC2(C)C [Caryophyllene oxide] | 100% and 97% | 105 | 102 | 105 | 103 | 107 | 112 | 98 |
| Nc1ncccc1-c1nc2ccc(-c3ccccc3)nc2n1-c1ccc(C2(N)CCC2)cc1 [Miransertib (ARQ 092)HCl] | 35.5% and 48% | 30.4 | 75.3 | 72.4 | 39.3 | 48.1 | 33 | 49.2 |

| SMILES | cell viability (K562; SRSF2 genotype: SRSF2 P95H/wt) | cell viability (K562; SRSF2 genotype: SRSF2 wt/wt) [%] | cell viability (MARIMO; SRSF2 genotype: SRSF2 P95H/wt) [%] | cell viability (MARIMO; SRSF2 genotype: SRSF2 wt/wt) [%] | cell viability (MOLM14; SRSF2 genotype: SRSF2 P95H/wt) [%] | cell viability (MOLM14; SRSF2 genotype: SRSF2 wt/wt) [%] | cell viability (OCI-AML2; SRSF2 genotype: P95H/wt) [%] | cell viability (OCI-AML2; SRSF2 genotype: wt/wt) [%] |
| --- | --- | --- | --- | --- | --- | --- | --- | --- |
| CCOCC(O)COc1ccc(NC(=O)CC[S+](C)C)cc1 (configuration not stated) [Suplatast tosylate] | 100% | 103 | 97.7 | 109 | 105 | 105 | 97.7 | 110 |
| CCOC(=O)c1cccc(N)c1 [Ethyl 3-Aminobenzoate methanesulfonate] | 96.7% and 92.4% | 85.1 | 87.2 | 96.5 | 88.7 | 96.5 | 94.2 | 90.7 |
| N#Cc1ccc(COC[C@H]2O[C@@H](n3c(NCc4ccc(Cl)c(Cl)c4)nc4c(N)ncnc43)[C@H](O)[C@@H]2O)cc1 | 52% and 62.8% | 45.7 | 32.5 | 35.6 | 26 | 14.3 | 35.1 | 34.8 |
| Nc1cc(F)ccc1NC(=O)/C=C/c1cnn(C/C=C/c2ccccc2)c1 | 89.5% and 93.8% | 83.6 | 77.8 | 100 | 90.5 | 94.2 | 104 | 87.4 |
| OC[C@H]1O[C@@H](Oc2c(O)cc(O)cc2/C=C/c2ccc(O)cc2)[C@H](O)[C@@H](O)[C@@H]1O [Astragalus polyphenols] | 91% and 89.8% | 88.5 | 82.9 | 96.1 | 67.9 | 80.4 | 76.8 | 84.5 |
| CCCCC(C=O)NC(=O)C(CC(C)C)NC(=O)C(CC(C)C)NC(C)=O (configuration not stated) | 1.41% and 2.62% | 1.86 | 1.3 | 1.7 | 0.23 | 0.15 | 0.23 | 1.17 |
| O=C(O)CC(O)(CC(=O)OCc1ccc(O[C@@H]2O[C@H](CO)[C@@H](O)[C@H](O)[C@H]2O)cc1)C(=O)OCc1ccc(O[C@@H]2O[C@H](CO)[C@@H](O)[C@H](O)[C@H]2O)cc1 (some centres not stated) [Parishin B] | 106% and 105% | 109 | 103 | 98.4 | 113 | 105 | 99.6 | 100 |
| CN[C@H]1C(=O)N[C@@H]2Cc3ccc(cc3)Oc3cc4cc(c3O[C@@H]3O[C@H](C(=O)O)[C@@H](O)[C@H](O)[C@H]3NC(=O)CCCCCCCCC(C)C)Oc3ccc(cc3Cl)[C@@H](O)[C@@H]3NC(=O)[C@H](NC(=O)[C@@H]4NC(=O)[C@@H](NC2=O)c2cc(cc(O)c2Cl)Oc2cc1ccc2O)c1ccc(O)c(c1)-c1c(O[C@H]2O[C@H](CO)[C@@H](O)[C@H](O)[C@@H]2O)cc(O)cc1[C@@H](C(=O)NCCCN(C)C)NC3=O [Dalbavancin] | 97.1% and 89.6% | 94.9 | 95.8 | 103 | 96.6 | 97.9 | 86.5 | 106 |
| OCc1ccc(-c2ccc(-c3ccc(CO)s3)o2)s1 | 56.7% and 54.9% | 7.66 | 63.2 | 66 | 11.3 | 8.82 | 9.11 | 18.3 |
| CC(C)CCCC(C)C1CCC2C3CCC4CC(O)CCC4(C)C3CCC12C (configuration not stated) [Dihydrocholesterol] | 93% and 100% | 92.6 | 95.2 | 97.3 | 90.2 | 97.6 | 98.3 | 97.6 |
| COc1cc(C(=O)O)ccc1O [Vanillic acid] | 103% and 97.7% | 111 | 98.9 | 105 | 102 | 108 | 104 | 113 |
| Clc1ncnc2nc[nH]c12 [6-Chloropurine] | 88.9% and 82.6% | 82.7 | 92.3 | 87 | 88.9 | 90.3 | 83.3 | 87.9 |
| Cn1sc(=O)n(Cc2ccccc2)c1=O | 0.36% and 9.05% | 0.35 | 0.8 | 0.14 | 0.12 | 0.54 | 0.07 | 0.09 |
| C=C[C@](C)(O)CC[C@@H]1[C@@]2(C)CCCC(C)(C)[C@@H]2CC[C@@]1(C)O [Sclareol] | 93.2% and 93.5% | 95.6 | 94.5 | 94.3 | 106 | 103 | 89.2 | 85.1 |
| OC[C@H]1O[C@@H](Oc2cc3c(O)cc(O)cc3[o+]c2-c2ccc(O)c(O)c2)[C@H](O)[C@@H](O)[C@@H]1O [Cyanidin-3-O-glucoside chloride] | 93.5% and 89% | 87.1 | 91.6 | 92.6 | 90.4 | 91.1 | 83 | 86.2 |
| CC1=C(CC(=O)O)c2cc(F)ccc2/C1=C\c1ccc([S+](C)[O-])cc1 (configuration not stated) [Sulindac (Clinoril)] | 109% and 99.8% | 96.8 | 88.6 | 112 | 92.5 | 100 | 94.2 | 102 |
| CC(C(=O)O)c1cccc(Oc2ccccc2)c1 (configuration not stated) [Fenoprofen calcium] | 90.9% and 83.7% | 86.4 | 88.2 | 92.5 | 89.5 | 90.7 | 84.1 | 87.5 |
| O=C1Nc2ccc(CN3C(=O)CSC3=O)cc2/C1=C/c1cc(CN2CCOCC2)c[nH]1 | 98.7% and 100% | 103 | 97.1 | 100 | 92 | 100 | 97.6 | 91 |
| CC(C)=CCC/C(C)=C/CC/C(C)=C/CC/C=C(\C)CC/C=C(\C)CCC=C(C)C [Squalene] | 101% and 105% | 99.6 | 111 | 105 | 101 | 101 | 110 | 108 |
